# HT1080 IDH1KD tx: kills HT-1080 cells with IDH1 knockdown; HT-1080 IDH1 knockdown viability, ATP luminescence, 48 h; Potency, µM (highest dose often 46.1 µM), without a hit: at the highest dose activity, negative = toxicity, most hits filed as cytotoxic; 2% of 360,000 active; AID 686971;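 also: potency is read from the fitted curve at half-maximal effect; 0% = DMSO wells and -100% = cell-free medium wells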
#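 After a 2 h attachment period, IDH1KD HT-1080 cells took pin-transferred compound for 48 h at 37 °C; ATP-based luminescence after 10 min room-temperature reagent incubation reported viability.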
# IL1B secr inh: inhibitors of inflammasome signaling (IL-1 beta secretion); THP-1 LPS/ATP IL-1B secretion, AlphaLISA, 16 h; hits give low values; 4.7% of 360,000 active; AID 743279; activity change, % at 57.5 µM; in the data active = activity change below about -50%; inconclusive = mostly about -30% to -49%
#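 Secreted IL-1B measured by AlphaLISA bead assay after 16 h compound exposure of THP-1 cells; compounds (final up to 57.5 uM) added 1 h before LPS (250 ng/mL) and ATP (1.25 mM) stimulation; lower signal means less secretion.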
# ELG1 DNA repair: blocks ELG1-dependent DNA repair in HEK293T cells. HEK293T ELG1-luciferase reporter, luminescence, 16 h; DNA damage induced by 5-fluorouridine. Potency, µM (series often up to 46.1 µM), inactives show at the highest dose activity change, negative = inhibition, usual class: inhibitors. 2.3% of 330,000 active. AID 504467; also: potency is read from the fitted curve at half-maximal effect; nearly all actives have a fitted effect of over 55% in size
#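 HEK293T cells expressing luciferase-tagged ELG1 (2,000/well) received 5-Fluorouridine plus compound or DMSO for 16 hr at 37 °C. Luciferase was read by ONE-Glo luminescence after 30 min at room temperature.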
# DT40 TDP1 CPT: DT40-hTDP1 cell growth loss with CPT. Potency, µM (doses to about 46.2 µM), inactives show at the highest dose activity change, negative = growth inhibition, usual class: inhibitors. 12% of 420,000 active. chicken DT40 Tdp1-/-;hTDP1 cells + 20 nM CPT, ATP luminescence, 48 h; also: potency is read from the fitted curve at half-maximal effect; nearly all actives have a fitted effect of over 55% in size
#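 Cell growth measured by CellTiter-Glo luminescence after a minimum 48 h, 37 C compound exposure with 20 nM CPT in Tdp1-knockout DT40 cells stably expressing hTDP1, seeded 400/well; qHTS titration format.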
# HT1080NT lethal: kills 2HG-producing HT-1080-NT fibrosarcoma cells; HT-1080-NT fibrosarcoma viability, CellTiter-Glo ATP luminescence, 48 h; Potency, µM (titrated, usually from 46.1 µM), for the others: at the highest dose activity, negative = less viability, hits mostly cytotoxic; 1.6% of 360,000 active;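 also: NT is the 2HG producing partner of a matched IDH1 knockdown line; potency is read from the fitted curve at half-maximal effect; 0% = DMSO-treated cells and -100% = media-only wells without cells; nearly all actives have a fitted effect of over 55% in size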
#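 Read-out is CellTiter-Glo luminescence after 10 minutes at room temperature, following 48 hours' compound treatment of HT-1080-NT cells (750 cells/well, RPMI, 5% FBS, 37 degrees C).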
# DT40 TDP1 no CPT: qHTS for Inhibitors of human tyrosyl-DNA phosphodiesterase 1 (TDP1): qHTS in cells in absence of CPT. 15% of 420,000 active. Potency, µM (highest dose often 46.2 µM), without a hit: at the top dose activity change, negative = growth inhibition, hits mostly inhibitors. AID 686978, 2013. DT40 Tdp1-/- hTDP1 cells, no CPT, ATP luminescence, 48 h; also: potency is read from the fitted curve at half-maximal effect; nearly all actives have a fitted effect of over 55% in size
#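 Growth kinetics read by CellTiter-Glo luminescence after ≥48 hr at 37 °C. Cells: DT40 Tdp1-/- stably carrying human TDP1, 400 per well, compound exposure in the absence of CPT (DMSO vehicle).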
# * marks the source's active call; other numbers are inactive results; ? = inconclusive; / = not tested or not shown; [ ] = dose if it differs, or a comment. This is a sample that favours compounds with a hit; in the whole collection about 19% have one here. Unless noted, calls follow the shape of the dose curve; as a rule, active = well fitted curve in the direction sought with a large enough effect; inconclusive = small, poorly fitted or top-dose-only effect, or another doubt; inactive = no such curve, though single readings can be large; an effect the other way counts as inactive or inconclusive. Unless noted, % is scaled to controls: 0 for no effect and ±100 for the full control effect.
SMILES,HT1080 IDH1KD tx,IL1B secr inh,ELG1 DNA repair,DT40 TDP1 CPT,HT1080NT lethal,DT40 TDP1 no CPT
Cc1ccc(S(=O)(=O)CCC(=O)OCC(=O)Nc2sccc2C#N)cc1,-1%,0,/,-15%,-6%,-16%
CC(=O)Nc1ccc(NC(=O)c2nc(SCc3ccccc3F)ncc2Cl)cc1,/,/,/,-22%,/,-8%
N#C/C(=C\c1ccncc1)c1ccccn1,?,-100*,-21%,1%,?,?
Cc1ccc(Cl)cc1-n1ncc2c(NC3CCCCC3)ncnc21,/,/,/,9.2µM*,/,15µM*
Cc1cc(C)c(-c2csc(NC(=O)/C=C/c3cccs3)n2)c(C)c1,-27%,-14,?,?,-24%,18µM*
O=C(/C=C\NCC(=O)c1ccccc1)c1ccc2ccccc2c1,11%,-54*,?,-29%,0%,?
O=C(CNC(=O)Cc1ccccc1)N=Nc1c(O)n(Cc2ccc3c(c2)OCO3)c2ccccc12,-11%,?,?,?,-10%,-9%
Cc1cc(Cl)ccc1NC(=O)C1CCN(c2nnc(-n3c(C)ccc3C)s2)CC1,/,/,/,?,/,21µM*
CC(C)C(c1nnnn1Cc1ccc(F)cc1)N1CCN(C(=O)c2ccco2)CC1 (centres undefined),-1%[9.24 µM],8,1%,?,0%,16µM*
Cc1noc(C)c1S(=O)(=O)N(C)C[C@H]1Oc2ccc(NC(=O)NC(C)C)cc2C(=O)N([C@H](C)CO)C[C@@H]1C,0%,18,20%,24%,18%,16%
CCN1CCN(CCCNC(=O)c2cc3c(=O)[nH]c4ccccc4c3s2)CC1,?,?,?,?,-21%,?
Cc1ccc(C(C)C)cc1OCC(=O)NCCCn1ccnc1,20%,2,-1%,?,20%,23µM*
Cc1ccccc1NC(=O)c1nnn(-c2ccc3c(c2)OCCO3)c1N,0%,-65*,?,1%,-21%,?
O=C(Nc1c(-c2ccccc2)[nH][nH]c1=O)c1ccco1,15%,23,/,-15%,27%,-3%
O=C(O)CCn1c2ccccc2c2nc3ccccc3nc21,6%,-3,?,13%,19%,?
Cc1ccc(Oc2c(C(F)(F)F)oc3c(CN4CCCCC4C)c(O)ccc3c2=O)cc1 (centres undefined),/,/,/,?,/,26µM*
CCOC(=O)C(=NC(C)CC)NNc1cccc(C(F)(F)F)c1 (centres undefined),-7%,-6,2%,-8%,-8%,?
O=C(CN1C(=O)c2ccccc2S1(=O)=O)Nc1cc(S(=O)(=O)N2CCOCC2)ccc1N1CCOCC1,/,/,/,-4%,/,-6%
Cc1ccc(C)c(OCC(O)CN2CCC(Cc3ccccc3)CC2)c1 (centres undefined),-15%,-60*,-14%,21µM*,?,?
COC(=O)C1CCN(C(=O)c2ccc(OC)c(S(=O)(=O)N3CCCc4ccccc43)c2)CC1,-2%,5,-14%,?,1%,?
CN(Cc1cc(-c2ccccc2)on1)C(=O)c1cc(COc2c(F)cccc2F)on1,-15%,-11,?,10µM*,-1%,?

# Assay outcomes (PubChem)
